IL-1B inflam inh – blocks inflammasome-driven IL-1 beta release. activity change, % at 57.5 µM. 360,000 compounds, 4.7% hits. THP-1 LPS/ATP IL-1B secretion, AlphaLISA, 16 h; active compounds read low; in the data active = activity change below about -50%; inconclusive = mostly about -30% to -49%
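Secreted IL-1B measured by AlphaLISA bead assay after 16 h compound exposure of THP-1 cells; compounds (final up to 57.5 uM) added 1 h before LPS (250 ng/mL) and ATP (1.25 mM) stimulation; lower signal means less secretion.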
HT1080-NT tox – kills 2HG-producing HT-1080-NT fibrosarcoma cells. Potency, µM (doses to about 46.1 µM), actives largely listed as cytotoxic. 360,000 compounds, 1.6% hits. HT-1080-NT fibrosarcoma viability, CellTiter-Glo ATP luminescence, 48 h;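 note: NT is the 2HG producing partner of a matched IDH1 knockdown line; nearly all actives have a fitted effect of over 55% in size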
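Luminescent CellTiter-Glo readout after 48 hours of compound exposure at 37 degrees C defined viability of HT-1080-NT cells. Activity was normalized to DMSO wells and cell-free media wells; concentration-response curves were fitted and assigned curve classes.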
HT1080 IDH1KD tx – toxicity to HT-1080 IDH1 knockdown cells (counter line). HT-1080 IDH1 knockdown viability, ATP luminescence, 48 h. 360,000 compounds, 2% hits. Potency, µM (doses to about 46.1 µM), most hits filed as cytotoxic
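IDH1KD HT-1080 cells, 750/well, RPMI + 5% FBS; compound pinned after 2 h settling; 48 h, 37 °C; CellTiter-Glo luminescence; % activity normalised to DMSO and no-cell wells; curves fitted, classed by r2 and efficacy.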
DT40 TDP1 CPT – DT40-hTDP1 cell growth loss with CPT. Potency, µM (titrated, usually from 46.2 µM), most hits filed as inhibitors. 420,000 compounds, 12% hits. chicken DT40 Tdp1-/-;hTDP1 cells + 20 nM CPT, ATP luminescence, 48 h; note: nearly all actives have a fitted effect of over 55% in size
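Chicken DT40 Tdp1-/- cells complemented with human TDP1, 400 cells/well, exposed to compounds plus 20 nM camptothecin for at least 48 h at 37 C; viability read as ATP content by CellTiter-Glo luminescence.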
DT40 TDP1 no CPT – qHTS for Inhibitors of human tyrosyl-DNA phosphodiesterase 1 (TDP1): qHTS in cells in absence of CPT | DT40 Tdp1-/- hTDP1 cells, no CPT, ATP luminescence, 48 h | Potency, µM (titrated, usually from 46.2 µM), actives largely listed as inhibitors | 420,000 compounds, 15% hits | AID 686978, 2013; note: nearly all actives have a fitted effect of over 55% in size
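Chicken DT40 Tdp1-/- cells stably complemented with human TDP1 were seeded at 400 cells/well with DMSO in place of 20 nM camptothecin. After compound pinning, cells grew at least 48 hr at 37 °C; viability read by CellTiter-Glo luminescence.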
ALOX12 inh – blocks human arachidonate 12S-lipoxygenase; P18054; purified 12hLO, xylenol orange hydroperoxide absorbance; Potency, µM (titrated, usually from 108 µM), hits mostly inhibitors; 580,000 compounds, 1.1% hits
Target sequence (P18054 whole entry, looked up): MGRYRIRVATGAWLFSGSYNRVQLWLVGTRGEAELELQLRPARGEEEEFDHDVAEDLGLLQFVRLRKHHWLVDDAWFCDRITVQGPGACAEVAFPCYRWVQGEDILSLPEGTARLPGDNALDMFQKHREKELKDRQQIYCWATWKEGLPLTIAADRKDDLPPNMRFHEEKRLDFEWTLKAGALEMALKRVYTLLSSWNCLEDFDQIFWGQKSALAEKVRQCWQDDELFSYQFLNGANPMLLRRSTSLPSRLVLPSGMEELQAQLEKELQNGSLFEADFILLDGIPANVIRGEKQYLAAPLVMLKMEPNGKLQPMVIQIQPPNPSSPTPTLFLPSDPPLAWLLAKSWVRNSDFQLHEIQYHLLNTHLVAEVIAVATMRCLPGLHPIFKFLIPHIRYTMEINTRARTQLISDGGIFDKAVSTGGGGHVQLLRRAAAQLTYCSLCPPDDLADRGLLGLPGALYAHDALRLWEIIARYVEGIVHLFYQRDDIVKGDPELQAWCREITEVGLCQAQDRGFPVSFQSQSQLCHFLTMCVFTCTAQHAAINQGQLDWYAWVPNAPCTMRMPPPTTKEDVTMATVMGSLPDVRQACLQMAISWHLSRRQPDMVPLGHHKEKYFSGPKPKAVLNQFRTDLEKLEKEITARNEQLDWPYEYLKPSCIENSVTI
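Hydroperoxide product was detected by ferrous iron/xylenol orange as the 573 to 405 nm absorbance ratio. Arachidonic acid at 40 uM (final) was turned over for 30 min at room temperature by 150 nM human 12hLO, pH 7.0 Hepes buffer, after 15 min compound preincubation.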
Hits are given with their value; - = inactive; ? = inconclusive; . = no result given. This excerpt belongs to a sample that is enriched for hits. Unless noted, calls come from the whole dose curve; as a rule, active = well fitted curve in the direction sought with a large enough effect; inconclusive = small, poorly fitted or top-dose-only effect, or another doubt; inactive = no such curve, though single readings can be large; an effect the other way counts as inactive or inconclusive.

SMILES	IL-1B inflam inh	HT1080-NT tox	HT1080 IDH1KD tx	DT40 TDP1 CPT	DT40 TDP1 no CPT	ALOX12 inh
CN(C)CCNC(=O)C1(C)Cc2c(-c3cccc(C(F)(F)F)c3)ccnc2O1 (centres undefined)	-	?	?	-	6.51µM	-
CCOc1ccc(/C=N/NC(=O)c2[nH]ncc2Br)c(O)c1	-	7.3µM	5.2µM	5.2µM	5.2µM	-
CCOc1cc2c(cc1O)C(=NO)CC1C2CCC2(C)C(O)CCC12 (centres undefined)	-	0.29µM	?	0.18µM	0.052µM	-
CCOc1ccc(C(=O)Nc2ccc3oc(-c4ccncc4)nc3c2)cc1	.	.	.	-	-	?
Cc1cc(Cl)ccc1S(=O)(=O)N(Cc1cccnc1)C1CC1	.	.	.	.	.	-
Cc1sc2nc(CN(C(=O)NC3CCCCC3)C3CCCC3)[nH]c(=O)c2c1C	-	-	-	?	16µM	-
O=C(COc1ccccc1)Nc1c(C(=O)N2CCN(c3ccc(F)cc3)CC2)oc2ccccc12	.	.	.	?	?	-
Cc1ccc(CN2CCN(c3ncncn3)CC2=O)cc1	.	.	.	.	.	-
O=C(C#Cc1ccccc1)c1ccc([N+](=O)[O-])cc1	-97	?	?	0.65µM	0.92µM	-
Cc1ccc(C(=O)CSc2nnc3ccc4ccccc4n23)cc1	.	.	.	?	16µM	-
CCOC(=O)C1=C(C)N=c2s/c(=C/c3ccco3)c(=O)n2C1c1cccc(OC)c1 (centres undefined)	-	-	-	?	23µM	.
CCOC(=O)c1cccc(NC(=O)CCc2nc(-c3ccc(C)cc3)no2)c1	-	-	-	?	23µM	-
Cc1ccc(/C(C#N)=C\c2cccn2C)cc1	.	.	.	.	.	45µM
O=C(Cc1ccc(N(Cc2ccc(F)cc2)C(=O)c2ccco2)cc1)NCC1CC1	.	.	.	.	.	-
COc1ccc(CNn2c(C)nc3ccccc3c2=O)cc1	-	-	?	-	?	-
Cc1ccc(-c2cc(C(=O)Nc3cc(F)ccc3F)c3ccccc3n2)o1	.	.	.	.	.	7.9µM
Cc1ccccc1/C=N/Nc1ccc(S(N)(=O)=O)cc1[N+](=O)[O-]	.	.	.	.	.	-
COc1ccc(NC(=O)c2c(-c3ccccc3)c(-c3ccccc3)nn(C)c2=O)cc1OC	.	.	.	?	?	-
CCCCOc1ccccc1C1CC(=O)NC2=C1C(=O)CCC2 (centres undefined)	-	2.31µM	1.64µM	1.64µM	1.64µM	-
COc1ccc(/C=C\C(=O)c2c(O)ccc3c(C)cc(=O)oc23)cc1	-	?	?	-	23µM	-
COc1ccc(Cl)cc1NS(=O)(=O)c1cc(Br)cc2c1N(C(=O)C1CC1)CC2	.	.	.	?	?	-
CN(C)Cc1cc(C[C@@H]2C[C@H](N(Cc3ccco3)Cc3ccco3)C2(C)C)no1	.	.	.	.	.	-
O=C(NC1CCN(Cc2ccccc2)CC1)C1CCN(S(=O)(=O)c2ccc(Cl)cc2)CC1	-	-	-	?	16µM	?
Cc1ccc(N(CC(=O)N2CCN(c3ccccc3F)CC2)S(=O)(=O)c2c(C)noc2C)cc1	-	-	-	21µM	?	-
COC1=C(Nc2ccccc2OC)C(=O)c2ccccc2C1=O	.	-	-	-	?	-
SMILES	IL-1B inflam inh	HT1080-NT tox	HT1080 IDH1KD tx	DT40 TDP1 CPT	DT40 TDP1 no CPT	ALOX12 inh
CCOc1cc(C(=S)N2CCCCC2)ccc1OS(=O)(=O)c1ccc(Br)cc1	-	-	-	21µM	18µM	-
O=C(NCc1ccccc1)Nc1c(NC2CCCC2)c2ccccc2oc1=O	.	.	.	.	.	-
CCn1cc2nc(SCc3cc(C)ccc3C)n(CCc3ccccc3)c(=O)c2n1	.	.	.	20.6µM	18.4µM	-
CCc1ccc(C(=O)c2cn(CC(=O)Nc3ccc4c(c3)OCO4)c3ccc(Cl)cc3c2=O)cc1	.	.	.	?	?	-
O=C(/C=C/c1ccccc1)N1CCN(Cc2ccccc2)CC1	.	.	.	.	.	-
N/C(=N\OC(=O)c1cccs1)c1ccccc1	-	-	-	?	?	-
CSc1ccccc1-c1cnc(NC(C)=O)cn1	-	?	-	2.59µM	-	-
CCc1nc2c(OCc3ccc(Cl)cc3)cccn2c1N(C)C(=O)c1ccncc1	-	-	-	21µM	21µM	-
CC1(c2ccccc2)N(Cc2cccnc2)C(=O)OC12CCN(Cc1ccccc1Cl)CC2 (centres undefined)	.	.	.	.	.	-
CCCN1CN(Cc2ccco2)c2nc3ccccc3n2C1	-	-	-	15µM	?	-
O=C(C1CC1)N1CCc2cc(Br)cc(S(=O)(=O)Nc3ccc(F)c(F)c3)c21	.	.	.	23µM	23µM	-
CCCCNC(=O)c1nc(C2CCN(S(=O)(=O)c3c(F)cccc3F)CC2)oc1-c1ccccc1	-	-	-	9.2µM	18µM	-
COc1ccc(NC(=O)c2oc3ccc4c(c3c2C)C(=O)CC(C)(C)O4)cc1OC	.	.	.	21µM	12µM	-
CCCCN(C)CCNC(=O)c1c[nH]c2ccc(S(=O)(=O)N(CC)CC)cc2c1=O	-	-	-	-	-	-
Cc1[nH]c2ccccc2c1C(=O)C(C)Oc1ccccc1F (centres undefined)	.	.	.	.	.	-
COc1ccc(C2=NN(C(=O)CN3CCc4ccccc4C3)C(c3ccco3)C2)cc1 (centres undefined)	.	.	.	.	.	-
COc1ccc(CC(=O)Nc2cccc(-c3nnc(-c4ccccc4)o3)c2)cc1OC	-72.3	?	-	5.8µM	2.31µM	-
O=C(NNC(=S)Nc1cccc(C(F)(F)F)c1)c1ccc(Cl)cc1Cl	-52.2	?	?	?	25.9µM	?
CC(=NN1CC(=O)NC1=O)c1ccc([N+](=O)[O-])o1	-	?	-	?	16.4µM	-
CCOC(=O)c1ccc(NC(=O)CSc2ncnc3c(-c4ccccc4)c[nH]c23)cc1	.	.	.	.	.	-
Cc1ccc(C(=O)N2CCN(Cc3ccc(Cl)cc3)CC2)cc1C	.	.	.	.	.	-
CCCCn1c(=O)c2sccc2n(CC(=O)N(CC)c2ccccc2)c1=O	.	.	.	.	.	-

Bioassay records as filed in PubChem.
